Structures are written as SMILES. A number with no mark means an inactive call. How the calls were made is not given here.

The target in this assay is Pantothenate synthetase (Mycobacterium tuberculosis (strain ATCC 25618 / H37Rv)) (UniProt P9WIL5). Description: Recombinant Mtb pantothenate synthetase (PanC) inhibitors, coupled enzyme, confirmatory (AID 375).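 Further: 0% = full reaction with vehicle and 100% = no enzyme background.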 Particulars: coupled enzyme assay; at 10 µM, active compounds read high.
Pantothenate synthetase (Mycobacterium tuberculosis (strain ATCC 25618 / H37Rv)), sequence (P9WIL5 whole entry, looked up): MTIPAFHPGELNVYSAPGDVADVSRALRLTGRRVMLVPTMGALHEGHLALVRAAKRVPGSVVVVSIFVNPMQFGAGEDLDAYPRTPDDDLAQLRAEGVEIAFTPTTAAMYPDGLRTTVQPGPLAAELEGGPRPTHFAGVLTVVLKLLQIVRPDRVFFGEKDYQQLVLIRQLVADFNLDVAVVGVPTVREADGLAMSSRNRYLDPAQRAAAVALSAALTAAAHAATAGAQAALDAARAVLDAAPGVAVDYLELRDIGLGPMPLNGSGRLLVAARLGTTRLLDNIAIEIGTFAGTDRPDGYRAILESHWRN
With `CCOc1ncccc1C(=O)Nc1ccc(Cl)cc1`, the inhibition was 2%.
Next, `COc1cc(C2c3c(oc4ccccc4c3=O)C(=O)N2c2ccc(C)cn2)ccc1O` (stereo not given): 0%; `CCOC(=O)c1cccc(NC(=O)CSc2nnc(-c3ccoc3C)n2CCOC)c1`: 1%.
As for `CC(CCc1ccco1)NC(=O)Cn1ncc2c1-c1ccccc1OC2` (stereo not given), the figure is 5%; as for `CC1CN=C(N(C(=O)Nc2ccccc2)c2ccc(S(=O)(=O)N3CCOCC3)cc2)S1` (stereo not given), 0%.
Take `CCOC(=O)CNC(=O)c1c(C)nn(-c2ccccc2)c1Cl`: the inhibition is 0%.
In the case of `O=C(CSc1nnc(Cn2cnc3ccccc32)o1)c1ccccc1`, the inhibition was 0%.
As for `COc1ccc(C2CC(c3ccccc3)Nc3nc(NC(=O)c4cccs4)nn32)cc1` (stereo not given), the figure is 0%.
Take `Cc1cc(NC(=O)COc2cccc(Oc3ccccc3)c2)no1`: the inhibition is 8%.
Next, `CCC(c1nnnn1Cc1ccco1)N(CCc1ccccc1)Cc1cc2cccc(C)c2[nH]c1=O` (stereo not given): 1%; `CCSc1nnc(NC(=O)CSc2ncccn2)s1`: 0%; `CC(NC(=O)COc1ccccc1)C(=O)NC1=NCCS1` (stereo not given): 0%.
Next, `COc1ccc(N(C(=O)c2ccco2)C(C(=O)NC2CCCC2)c2ccc(N(C)C)cc2)cc1OC` (stereo not given): 1%; `CC1=C(C)C(=O)C(CCCCC#CCCCC#CCO)=C(C)C1=O`: 6%.
As to `Cc1ccc(-n2c(-c3ccncc3)nnc2-c2cccs2)cc1`, the inhibition was 1%.
Next, `COc1ccc(-n2c(SCc3ccc(C#N)cc3)nnc2-c2ccccn2)cc1`: 0%.
As for `Cc1cnc(C(=O)Nc2ccc(N3CCN(C(=O)OC(C)(C)C)CC3)cc2)cn1`, the figure is 0%; as for `O=C(NCCC1=CCCCC1)N[C@@H](Cc1ccccc1)C(=O)O`, 6%.
For the compound `CCCCC(CC)C(=O)Nc1ccc(Cl)cn1` (stereo not given), the inhibition is 8%.
Take `N#Cc1cc2c(nc1SCC(=O)N1CCCCC1)CCCC2`: the inhibition is 0%.
As for `O=C1CC(N2CCOCC2)C(=O)N1c1ccccc1Cl` (stereo not given), the figure is 1%; as for `CCC(C(=O)N1CCc2cc(OC)c(OC)cc2C1)c1ccccc1` (stereo not given), 0%; as for `COCc1nnc(NC(=O)c2ccc(NC(C)=O)cc2)s1`, 2%.
As for `CCC(OC(=O)c1cccs1)C(=O)NCc1ccco1` (stereo not given), the figure is 0%.
For `N#CCCN1CCN(S(=O)(=O)c2ccc(S(=O)(=O)NC3CCCC3)cc2)CC1`, the inhibition was 0%.
As for `Cc1ccc2oc(=O)c3cnn(CC(=O)NCCC(C)C)c3c2c1`, the figure is 0%; as for `COc1cccc(NC(=O)CC2SC(=Nc3ccccc3)NC2=O)c1` (stereo not given), 0%.
As for `CCCC(=O)Nc1nnc(Sc2ccc(N(C)C)cc2)s1`, the inhibition was 0%.
For `Cc1ccc(NC(=O)COc2nc(C)cs2)cc1`, the inhibition is 1%.
With `CCOC(=O)N1CCC(NC(=O)c2ccc3c(c2)N(C)CCS3)CC1`, the inhibition is 6%.
Next, `N#CC(C(=O)C1CCCCC1)c1nc2ccccc2[nH]1` (stereo not given): 0%.
Consider `CCOc1ccc(/C=N/n2cnnc2)cc1`, for which the inhibition was 3%.
`COc1ccc(C(=O)NCc2nc3ccccc3[nH]2)cc1OC`: the inhibition was 5%.
For `COc1ccc(-c2nn3c(-c4ccncc4)nnc3s2)cc1OC`, the inhibition is 0%.
`COc1ccc2c(c1)c(CC(=O)O)c(C)n2C(=O)c1ccc(Cl)cc1`: the inhibition was 5%.
Next, `COc1ccc(C(=O)Nc2ccc(Cl)c(Cl)c2)c(OC)n1`: 0%; `COC(=O)CCCCC(=O)C1C(=O)CC(C)(C)C(C(=O)OC)C1=O` (stereo not given): 0%; `CCOC(=O)c1ccc(NS(=O)(=O)c2ccc3c(c2)oc(=O)n3C)cc1`: 0%.
Turning to `Cc1cc(C)n2nc[n+](C)c2n1`, the inhibition was 0%.
As to `Cc1cc(-n2c(C)cc(C(=O)CSc3nnnn3-c3ccc(Cl)cc3)c2C)no1`, the inhibition is 7%.

For the origin of these results see PubChem BioAssay.
